Source: PubChem BioAssay
Bcl-xL primary: Bcl-xL (human) inhibition; Q07817; GST-Bcl-xL / FITC-Bim BH3 peptide fluorescence polarization; inhibition, % at 10.9 µM; hit rate 0.7% among 320,000;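 active = inhibition above the mean of all tested compounds plus 3 SD, cutoff set per campaign, cut at about 30% in these data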;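 note: 0% = DMSO wells and 100% = unlabeled Bim-BH3 peptide competitor; inhibitors lower millipolarization by displacing the labeled peptide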
E coli Lon inh: E. coli protease La inhibition. P0A9M0. purified E. coli Lon protease, fluorescence polarization. inhibition, % at 7.94 µM. hit rate 0.42% among 360,000. AID 602123; in the data active = inhibition above about 13%, passing the limit was not always enough;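 note: 0% = enzyme with probe and DMSO and 100% = no enzyme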
MCL1-BIM inh: inhibitors of human MCL1 binding to BIM-BH3 peptide | GST-MCL1 / FITC-Bim-BH3 fluorescence polarization | Q07820 | inhibition, % at 10.9 µM | hit rate 0.68% among 320,000 | AID 2057;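 active = inhibition above the mean inhibition of all tested compounds plus 3 SD, set per campaign, cut at about 40% in these data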;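 note: 0% = DMSO wells and 100% = unlabeled Bim-BH3 peptide control; higher means more loss of mP so more displacement of Bim peptide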
GLD-1 RNA inh: GLD-1-TGE RNA interaction inhibition (C. elegans); inhibition, % at 5.96 µM; purified GLD-1 + fluorescein TGE RNA, fluorescence polarization; Q17339; hit rate 0.44% among 320,000; AID 2280;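 active = percent inhibition above a per-plate cutoff, the plate mean of test compounds plus 3 SD, cut at about 30% in these data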;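 note: 0% = DMSO wells with GLD-1 and probe and 100% = wells lacking GLD-1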
EBV gp42 inh: blocks Epstein-Barr virus glycoprotein 42 binding; Q1HVG2; hit rate 0.42% among 220,000; Fluorescence polarization binding assay, mP read-out; inhibition, % (tested at 21.74 µM); in the data active = inhibition above about 50%
MEX-5 binding: C. elegans MEX-5 TCR-2 RNA binding activity. Q9XUB2. MEX-5/FITC-TCR2 RNA binding, fluorescence polarization; stronger effect = lower value. activity score (negative = inhibition of binding), % at 10 µM. hit rate 0.38% among 300,000. AID 1832;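 active = inhibition past about -25% in most replicates, and total fluorescence under double the plate's negative control median, limit read from the data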;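 note: 0% = DMSO and -100% = 5 µM competing unlabeled TCR2 RNA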
Target sequence (Q9XUB2 whole entry, looked up): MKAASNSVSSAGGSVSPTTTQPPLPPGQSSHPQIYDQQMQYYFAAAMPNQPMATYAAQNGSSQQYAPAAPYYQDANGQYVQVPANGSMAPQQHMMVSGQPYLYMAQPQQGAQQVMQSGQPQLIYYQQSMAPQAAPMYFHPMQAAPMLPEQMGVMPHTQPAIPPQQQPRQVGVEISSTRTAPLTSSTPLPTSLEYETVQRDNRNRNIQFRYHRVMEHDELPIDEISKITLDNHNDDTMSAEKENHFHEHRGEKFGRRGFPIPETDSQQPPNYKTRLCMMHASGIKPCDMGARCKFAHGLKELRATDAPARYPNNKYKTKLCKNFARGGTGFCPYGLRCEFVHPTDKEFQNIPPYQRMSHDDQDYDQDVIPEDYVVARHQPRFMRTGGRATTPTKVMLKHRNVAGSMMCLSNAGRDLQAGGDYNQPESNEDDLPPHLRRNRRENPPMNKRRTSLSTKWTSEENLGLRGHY
* hit, by the source's call; i = inactive; / = no result shown; + = active, no number. Only some compounds are listed: those with a hit (about 1.4% of all), similar ones and a draw of the others.

SMILES	Bcl-xL primary	E coli Lon inh	MCL1-BIM inh	GLD-1 RNA inh	EBV gp42 inh	MEX-5 binding
O=C(CSc1ccsc1[N+](=O)[O-])Nc1cc(F)ccc1F	/	-9.3	/	/	91.5*	-2.1
O=c1cc2c(=O)oc3cc(O)c(O)oc3c2c(O)c1O	/	-6.1	/	/	-12.2	-84.2*
CN1CCN(S(=O)(=O)c2ccc(NC(=O)c3ccc(F)cc3Cl)cc2)CC1	-0.9	-4.7	4.2	-0.3	/	-2.1
CCOC(=O)Cc1cc(=O)n(-c2nc3ccccc3s2)[nH]1	8.3	-0.1	6.7	-1.9	-14.6	-0.6
COC(=O)[C@H]1Cc2c([nH]c3ccccc23)[C@H](c2ccccc2)N1	1.5	-4.5	2.7	4.0	/	2.3
Cc1ccc(S(=O)(=O)c2c(N)n(Cc3ccco3)c3nc4ccccc4nc23)cc1	29.6	5.8	12.6	44.4*	61.1*	2.7
Cc1ccccc1Nc1ncccc1C(=O)N1CCOCC1	-1.1	56.5*	-1.2	-2.2	-28.2	0.8
COc1ccc(C2CC(C(F)(F)F)n3ncc(C(=O)NCc4cccnc4)c3N2)cc1OC (centres undefined)	-2.4	-9.7	-2.2	-0.7	-3.9	-0.4
CCOC(=O)N1CCN(c2cc(NCCC(=O)O)c3c4c(onc24)-c2ccccc2C3=O)CC1	42.7*	8.8	33.1	22.5	-4.2	/
COC(=O)CCC(=O)OC1(C)C(=O)C2=CN(CCN3CCOCC3)C(c3ccc(OC)cc3)=CC2=C(Br)C1=O (centres undefined)	23.8	/	20.7	15.5	1.3	-5.7
CC1c2cccn2CCN1S(=O)(=O)c1ccc(F)cc1 (centres undefined)	7.9	-1.3	2.5	1.5	/	/
Cc1ccc(S(=O)(=O)NCc2ccccc2)cc1C(=O)N(C)Cc1ccc(F)cc1	5.9	-5.2	10.1	8.7	/	1.8
CCCSc1cc(NCCOC(=O)CCC)c([N+](=O)[O-])c2nonc12	6.6	5.7	4.3	6.9	5.2	-1.7
Cc1cccc2c3nc4ccccc4nc3n(C)c12	49.1*	-3.8	40.4*	13.6	/	1.8
CC1=NN(C(N)=S)C(=O)C1N=Nc1c(Cl)cc([N+](=O)[O-])cc1Cl (centres undefined)	11.3	3.3	21.3	1.1	/	-31.0*
COc1ccc(C2C(C(C)=O)=C(C)N=c3s/c(=C\c4cc(C)n(C)c4C)c(=O)n32)c(OC)c1 (centres undefined)	-41.7	i	-78.5	-111.4	92.2*	-38.5*
CC1=C(C#N)c2nc(N)c(C#N)c(C)c2/C1=C\c1ccc(OCC(=O)O)c(Cl)c1	36.5*	0.5	33.3	19.8	10.9	-15.7
COC(CNC(=O)C1CCN(S(=O)(=O)c2ccc3nc4c(c(C(=O)O)c3c2)CC(C)CC4)CC1)OC (centres undefined)	31.4*	7.5	33.1	4.5	/	-4.5
O=C(NCc1ccccc1)C1Cc2c(-c3ccc(Cl)cc3)ccnc2O1 (centres undefined)	/	-3.1	/	/	/	/
CC(=O)N(C)c1ccc(N=NC2C(=O)N(C(N)=S)N=C2C)cc1 (centres undefined)	6.0	10.9	5.7	4.7	/	-25.6*
CCC1=NN2C(=N)/C(=C\c3ccc(SCc4ccco4)o3)C(=O)N=C2S1	21.3	-96.5	31.3	2.5	-7.9	-31.7*
Cc1ccc(NC(=O)c2sc3nc4c(c(-c5ccco5)c3c2N)CCC4)cc1	28.3	-16.6	5.8	63.5*	9.2	-55.3*
O=[N+]([O-])c1ccccc1S(=O)NCc1c(Cl)cccc1Cl (centres undefined)	/	-7.7	/	/	/	/
O=C(Nc1ccccc1N1CCOCC1)c1ccc2c(c1)OCCO2	0.9	-1.6	-6.0	-0.8	/	-1.0
CCOCCCNC(=O)/C(C#N)=C/c1ccc([N+](=O)[O-])o1	33.9*	-35.3	34.2	45.6*	7.3	-1.2
SMILES	Bcl-xL primary	E coli Lon inh	MCL1-BIM inh	GLD-1 RNA inh	EBV gp42 inh	MEX-5 binding
CC(C)Oc1ccc(CN2CCCC(CO)(Cc3ccc(F)cc3)C2)cc1 (centres undefined)	35.6*	-3.4	46.4*	5.2	/	0.8
COc1ccc(N=CC2=C(Nc3ccc(OC)cc3)c3c(C)nn(-c4ccccn4)c3CC2)cc1	+	/	+	+	/	/
O=c1[nH]c2cc3c(cc2cc1CN(CCCO)Cc1nnnn1Cc1ccc(F)cc1)OCO3	33.4*	12.7	28.3	15.0	-7.0	-2.8
NC(=O)c1ccsc1NC(=O)COc1ccccc1	47.4*	4.8	43.3*	14.7	-4.6	-2.8
CCCOc1cc(N)ccc1C(=O)OCCN(CC)CC	3.0	5.6	7.8	1.5	/	/
CC(=O)[C@@H]1[C@@H]2C(=O)N(Cc3ccccc3)C(=O)[C@@H]2C2c3ccccc3C=CN21 (some centres undefined)	46.4*	7.8	49.6*	38.5*	39.7	-8.0
CCCCC(=O)Nc1ccc(C(N)=O)cc1	-2.5	0.2	-2.4	-8.0	-31.3	1.3
COc1ccc(C=C2NC(=S)NC2=O)cc1	/	-2.4	/	/	/	/
CCOC(=O)[C@H]1[C@H]2COc3ccccc3[C@@H]2N2C(=O)CN(Cc3ccc(C)cc3)C(=O)[C@@]12C	/	-14.1	/	91.4*	/	/
Cc1nc(S(=O)(=O)N(C)c2ccccc2)c(C#N)c(C)c1Cl	31.2*	-1.2	-9.6	-0.3	-15.8	-0.3
N#Cc1c2ccc(OCC(=O)NCc3ccco3)cc2n2ccccc12	7.6	0.8	7.1	5.3	/	0.2
O=C(NC1CCCC1)c1cccc(S(=O)(=O)N2CCCC2)c1	5.0	-2.4	4.2	6.3	/	/
C=CCNC(=O)CN1C(=O)c2cccc3cccc1c23	8.9	4.2	4.5	2.7	/	1.1
Cc1ccc2nc3sc(C(=O)N4CCOCC4)c(N)c3cc2c1	2.2	-0.1	1.5	-6.3	-3.2	-44.4*
O=[N+]([O-])c1cccc(/C=C/c2nc(C=Nc3ccccc3)c(O)o2)c1	-30.7	-9.2	-50.8	-13.5	-3.1	-42.6*
O=C(Nc1ccc2c(c1)OCCO2)C(=O)NC1CC1	6.7	-6.0	5.4	0.4	/	-2.1
COc1cc2c3nnc(-c4ccc(F)cc4)c-3cn(Cc3ccccc3F)c2cc1OC	/	-5.2	/	/	-63.6	/
CC(C)C1Nc2ccc(S(N)(=O)=O)cc2C2C=CCC21 (centres undefined)	19.9	-8.1	20.2	10.8	0.1	-9.8
O=C(NC(=S)Nc1ccc2oc(=O)ccc2c1)c1cccc(Cl)c1	5.9	-5.9	1.7	-2.1	/	2.1
O=C(N/N=C/c1cccnc1)c1ccc(O)cc1	3.8	-8.0	-1.7	2.8	/	-3.2
CCc1nc2ccc(C(=O)Nc3cccc(OCC(=O)N(C)C)c3)cn2c1N(C)Cc1ccc(N(C)C)cc1	/	-2.3	/	/	/	/
O=C(Nc1ccn(CCCNCc2ccccn2)c(=O)n1)OCc1ccccc1	/	1.4	/	/	/	/
O=S(=O)([N-]c1nc2ccccc2nc1-[n+]1ccc(CCCc2ccccc2)cc1)c1cccs1	30.0	14.2	25.1	16.9	35.5	-28.9*
